# Data reported in PubChem BioAssay AID686928 (Broad Institute, 2013).
# Potency and affinity values are given separately. Values without a mark were called inactive. The rule behind the calls is not given here.
# Experiment: human cervical cancer cell viability loss – 24 h, plate reader, dry powder, cytotoxicity control, dose response (AID 686928)
# Settings: HeLa cytotoxicity; series mostly up to 80 µM; activity change, negative = cytotoxicity: at the top concentration
row,SMILES,"activity change, negative = cytotoxicity"
1,CCn1nnnc1NCc1ccc(C(C)C)cc1,-0.472% [at 100 µM]
2,Cc1cc(F)c2cc3c(NC(=O)c4ccco4)nn(C)c3nc2c1,2.86% [at 100 µM]
3,Cn1ccc(NC(=O)c2ccco2)n1,7.83% [at 100 µM]
4,O=c1ncn(-c2ccc(F)c(Cl)c2)c2ccccc12,0.53%
5,NC(=O)c1ccccc1Nc1ccccc1,-4.82%
6,O=C(Cc1ccc(-c2ccccc2)cc1)NC1COC1,7.64% [at 100 µM]
7,O=C(Cc1ccc(-c2ccccc2)cc1)NC1CNC1,-10.9% [at 100 µM]
8,Cc1ccc2cc3c(NC(=O)c4cccs4)nn(C)c3nc2c1,-31.7%
9,Cn1cnc(=O)c2ccccc21,11.9%
10,O=C(Nc1nnc(-c2cccnc2)o1)C1CCCCC1,5.91% [at 100 µM]
11,O=C1C(=O)N(Cc2ccccc2Cl)c2ccccc21,-5.25%
12,CCn1nnnc1NC(C)c1ccc(N2CCCC2)cc1 (stereo not drawn),-0.569% [at 100 µM]
13,O=c1ncn(-c2ccccc2)c2ccccc12,4.02%
14,O=c1ncn(-c2ccc(Cl)c(Cl)c2)c2ccccc12,-5.87%
15,O=C(CC1CCCCC1)Nc1nnc(-c2ccc3c(c2)CCCC3)o1,-4.33% [at 35 µM]
16,O=C(Nc1nnc(-c2ccccc2Cl)o1)C1CCCCC1,-10.8% [at 100 µM]
17,O=c1ncn(-c2ccc(Cl)cc2)c2ccccc12,2.74%
18,Cc1ccc2cc3c(NC(=O)c4cc5ccccc5o4)nn(C)c3nc2c1,-46.2% [at 100 µM]
19,Cc1ccc2cc3c(NC(=O)Cc4ccco4)nn(C)c3nc2c1,-21.7% [at 100 µM]

row,SMILES,"activity change, negative = cytotoxicity"
1,COc1ccc(-c2nnc(NC(=O)C3CCCCC3)o2)cc1,-9.23% [at 100 µM]
2,O=c1ncn(-c2cccc(F)c2)c2ccccc12,1.9%
3,O=C(Nc1nnc(-c2cccc(Cl)c2)o1)C1CCCCC1,-0.512%
4,C(=N\c1nnc(-c2ccc3c(c2)OCCO3)o1)/c1ccccc1,-8.71% [at 100 µM]
5,Cc1ccc2c(=O)ncn(-c3cccc(Cl)c3)c2c1,2.63%
6,CN(C)/C=N/c1nnc(-c2ccc3c(c2)OCCO3)o1,-5.9% [at 100 µM]
7,Cc1cccc(-n2cnc(=O)c3ccccc32)c1,-8.44%
8,Cn1nc(NC(=O)c2ccco2)c2ccccc21,-4.66% [at 100 µM]
9,CCn1nnnc1/N=C/c1ccc(N2CCCCC2)cc1,-16.1% [at 100 µM]
10,CCc1nc(=O)c2ccccc2n1-c1cccc(Cl)c1,-1.68%
11,Cc1ccc2c(c1)c(=O)ncn2-c1cccc(Cl)c1,0.664%
12,COc1cccc(-c2nnc(NC(=O)C3CCCCC3)o2)c1,1.34% [at 100 µM]
13,O=S(=O)(Nc1nnc(-c2ccc3c(c2)OCCO3)o1)c1ccc(Cl)cc1,2.3% [at 100 µM]
14,O=C(Nc1nnc(-c2ccc3c(c2)OCCO3)o1)C1CCCC1,7.68%
15,O=c1ncn(-c2cccc(Cl)c2)c2cccc(Cl)c12,-3.27%
16,Cc1ccc2cc3c(NC(=O)c4ccccn4)nn(C)c3nc2c1,10.8% [at 100 µM]
17,O=C(CC1CCCCC1)Nc1nnc(-c2cccnc2)o1,13%
18,NC(=O)c1ccccc1Nc1cccc(Cl)c1,-29.1%
19,CCC(C)(C)C(=O)Nc1nnc(-c2ccc3c(c2)OCCO3)o1,-17.3%
